How the values were obtained:
Experiment in all cases: thermal shift delta Tm vs DMSO control; higher = stronger stabilization (binding)
Details in all cases: 12.5 µM; protein concentration 2 µM
LOC_OS01G57100-cb003 = system: LOC_OS01G57100-cb003
How it was run: (§1)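 Purified, E. coli-expressed rice kinase domain constructs were tested by differential scanning fluorimetry in 96-well plates: 19.5 μl of 2 μM kinase in 100 mM potassium phosphate pH 7.5, 150 mM NaCl, 10% glycerol, 5 × SYPRO Orange, plus compound in DMSO. Fluorescence was read from 25°C to 95°C at 0.05°C/s. Melting temperatures came from Boltzmann fits, and the shift is the triplicate mean relative to protein with DMSO alone.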

LOC_OS01G60330-cb001 = system: LOC_OS01G60330-cb001
How it was run: as §1

LOC_OS01G60700-cb002 = system: LOC_OS01G60700-cb002
How it was run: as §1

LOC_OS01G63280-cb003 = system: LOC_OS01G63280-cb003
How it was run: as §1

LOC_OS01G67340-cb003 = system: LOC_OS01G67340-cb003
How it was run: as §1

LOC_OS01G70970-cb002 = system: LOC_OS01G70970-cb002
How it was run: as §1

LOC_OS02G07810-cb001 = system: LOC_OS02G07810-cb001
How it was run: as §1

LOC_OS02G08530-cb003 = system: LOC_OS02G08530-cb003
How it was run: as §1

LOC_OS02G14120-cb001 = system: LOC_OS02G14120-cb001
How it was run: as §1

LOC_OS02G17970-cb001 = system: LOC_OS02G17970-cb001
How it was run: as §1

SMILES	thermal shift delta Tm (LOC_OS01G57100-cb003)	thermal shift delta Tm (LOC_OS01G60330-cb001)	thermal shift delta Tm (LOC_OS01G60700-cb002)	thermal shift delta Tm (LOC_OS01G63280-cb003)	thermal shift delta Tm (LOC_OS01G67340-cb003)	thermal shift delta Tm (LOC_OS01G70970-cb002)	thermal shift delta Tm (LOC_OS02G07810-cb001)	thermal shift delta Tm (LOC_OS02G08530-cb003)	thermal shift delta Tm (LOC_OS02G14120-cb001)	thermal shift delta Tm (LOC_OS02G17970-cb001)
CCc1cc(Nc2nccc(-c3c(-c4ccc(OC)c(C(=O)Nc5c(F)cccc5F)c4)nc4ccccn34)n2)c(OC)cc1N1CCC(N2CCN(S(C)(=O)=O)CC2)CC1	1.35 °C	0.65 °C	1.19 °C	0.43 °C	0.06 °C	0.26 °C	0.77 °C	0.82 °C	0.04 °C	0.47 °C
COc1cc(Nc2ncc(F)c(Nc3ccc4c(n3)NC(=O)C(C)(C)O4)n2)cc(OC)c1OC	4.83 °C	4.41 °C	0.57 °C	0.28 °C	0.45 °C	2.5 °C	0.41 °C	4 °C	12.4 °C	0.45 °C
C=CC(=O)Nc1cccc(Nc2nc(Nc3ccc(Oc4ccnc(C(=O)NC)c4)cc3)ncc2F)c1	2.13 °C	6.9 °C	1.08 °C	0.49 °C	0.92 °C	1.63 °C	0.76 °C	2.72 °C	6.96 °C	0.81 °C
CCS(=O)(=O)Nc1ccc2c(c1)/C(=C(/Nc1ccc(CN3CCCCC3)cc1)c1ccccc1)C(=O)N2 [Hesperadin]	1.29 °C	4.08 °C	0.7 °C	1.11 °C	6.7 °C	9.09 °C	1.1 °C	5.73 °C	13 °C	0.3 °C
O=C(Nc1cccc(C(F)(F)F)c1)c1cccc2cc(Oc3cc(CO)ncn3)ccc12	1.09 °C	0.76 °C	1.22 °C	2.3 °C	0.38 °C	0.5 °C	0.69 °C	0.95 °C	0.55 °C	1.28 °C
Nc1cccc(-c2cc3c(Oc4cccc(O)c4)ncnc3[nH]2)c1	2.04 °C	0.91 °C	1.51 °C	2.09 °C	0.65 °C	0.81 °C	1.59 °C	1.94 °C	5.81 °C	0.97 °C
CCOc1cc2ncc(C#N)c(Nc3ccc(OCc4ccccn4)c(Cl)c3)c2cc1NC(=O)/C=C/CN(C)C [Neratinib (HKI-272)]	1.51 °C	0.66 °C	1.67 °C	1.02 °C	1.41 °C	0.3 °C	0.52 °C	1 °C	1.97 °C	1.71 °C
NC(=O)Nc1cc(-c2cccc(F)c2)sc1C(=O)N[C@H]1CCCNC1	4.78 °C	1.93 °C	0.65 °C	0.86 °C	0.78 °C	1.89 °C	1.56 °C	5.46 °C	8.74 °C	0.89 °C
O=C(c1cccc(Cl)c1F)N1CCN(Cc2cccc(Nc3nccs3)n2)CC1	1.37 °C	0.61 °C	1.32 °C	0.37 °C	0.2 °C	0.46 °C	1.01 °C	2.51 °C	9.07 °C	-0.27 °C
Cc1ccc(CNc2ncnc3ccc(-c4ccc(CO)o4)cc23)o1	1.69 °C	0.84 °C	0.78 °C	0.26 °C	-0.04 °C	0.37 °C	0.27 °C	1.61 °C	3.01 °C	1.11 °C
COc1ccc(S(=O)(=O)N(C(C)=O)c2ccccc2/C=C/c2cc[n+]([O-])cc2)cc1	1.85 °C	0.75 °C	0.63 °C	0.55 °C	-0.3 °C	0.2 °C	1.33 °C	0.62 °C	2.16 °C	1.01 °C
CCN(C)S(=O)(=O)Nc1ccc(F)c(C(=O)c2c[nH]c3ncc(-c4cnc(C5CC5)nc4)cc23)c1F	1.23 °C	1.8 °C	0.8 °C	7.4 °C	0.55 °C	0.37 °C	0.74 °C	0.59 °C	-0.46 °C	0.71 °C
Clc1ccc(Nc2nnc(Cc3ccncc3)c3ccccc23)cc1 [Vatalanib (PTK787) 2HCl]	1.4 °C	1.02 °C	5.09 °C	2.03 °C	-0.72 °C	0.27 °C	0.26 °C	0.34 °C	-0.4 °C	0.47 °C
N#CC1(c2ccc(NC(=O)c3cccnc3NCc3ccncc3)cc2)CCCC1 [Apatinib]	1.62 °C	0.33 °C	0.74 °C	5.6 °C	0.6 °C	0.01 °C	1.02 °C	0.96 °C	0.6 °C	-0.16 °C
Cc1nc(Nc2ncc(C(=O)Nc3c(C)cccc3Cl)s2)cc(N2CCN(CCO)CC2)n1 [Dasatinib]	0.7 °C	0.68 °C	1.43 °C	0.25 °C	0.73 °C	0.48 °C	0.58 °C	0.93 °C	4.94 °C	0 °C
CC(=O)Nc1cccc(-n2c(=O)n(C3CC3)c(=O)c3c(Nc4ccc(I)cc4F)n(C)c(=O)c(C)c32)c1	1.39 °C	0.69 °C	0.72 °C	0.03 °C	-0.14 °C	0.12 °C	0.36 °C	1.99 °C	0.02 °C	-0.07 °C
C[C@H](CN(C)C)Oc1nc(Nc2cc3cccc(Cl)c3cn2)cnc1C#N	0.95 °C	1.48 °C	1.39 °C	0.39 °C	0.6 °C	0.34 °C	0.31 °C	1.68 °C	2.95 °C	2.26 °C
CC#CC(=O)Nc1ccc2ncnc(Nc3cccc(Br)c3)c2c1	-0.79 °C	0.53 °C	1.56 °C	0.9 °C	1.06 °C	0.37 °C	0.86 °C	1.43 °C	2.95 °C	1.1 °C

Source: the supplement of paper PMC9694430
